Hits are enriched below; roughly 2.5% of the tested compounds scored in any of these assays.
HSF-1 act: HSF-1 activators, primary screen, NIH3T3-HGL cells, MG132 stress, luminescence, single point | 300,000 tested, 1.7% active | NIH3T3-HGL HSF-1 luciferase reporter, 8 h; 100% = twice DMSO control signal | activation, % at 9 µM;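 active = mean replicate activation of at least 50% with a set share of replicates each reaching 50%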;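 also: 0% = median of the neutral control wells and 100% = twice that signal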
aDG glyco up: activators of alpha-DG glycosylation, primary screen, uHTS, Pro5-aDG cells, AlphaScreen; alpha-DG glycosylation AlphaScreen (IIH6); 0% Pro5, 100% B10-LARGE cell signal; AID 624168, 2012; activation, % at 10 µM; 360,000 tested, 0.22% active;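 active = activation of at least 8% versus controls, or a plate z-score of at least 8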;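 also: Pro5 are CHO cells carrying HIG-tagged alpha-DG that lacks glycosylation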
DYRK1A inh: rat Dyrk1A kinase inhibitors, primary screen, biochemical, single point, plate reader; ADP-Glo luminescence, NFATc1 peptide; inhibition, % at 12.5 µM; 310,000 tested, 0.43% active; in the data active = inhibition above about 50%;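 also: plate controls were vehicle with enzyme for no effect and no enzyme for full effect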
HSF1 inhib: HSF1 inhibitors in luciferase reporter cells, primary screen, cell-based, NIH3T3, luminescence; NIH3T3-HGL HSE-luciferase, MG132-induced, luminescence 8 h; hits give low values; activity change, negative = inhibition, % at 7.5 µM (by protocol); 300,000 tested, 0.77% active; AID 2098, 2009;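 active = more than half of replicate wells show activity change below -50%, luminescence cut by over half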;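 also: luciferase reports HSF-1 transcriptional activity via heat shock element; 0% = median of DMSO wells and -100% = zero luminescence signal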
GC-A act: GC-A stimulated cGMP production enhancers – HEK293 GC-A cells, cGMP TR-FRET, EC30 ANP, primary screen | Atrial natriuretic peptide receptor 1 (Homo sapiens), P16066 | 0% at EC30 ANP, 100% saturating ANP | activation, % at 10 µM | 370,000 tested, 0.14% active | AID 1671463, 2021; in the data active = activation above about 40%
GC-B act: human GC-B receptor activators, primary screen, HEK293 GC-B cells, cGMP TR-FRET, EC30 CNP. 370,000 tested, 0.11% active. AID 1920062, 2024. activation, % at 10 µM. 0% at EC30 CNP, 100% saturating CNP. Atrial natriuretic peptide receptor 2 (Homo sapiens), P20594;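 active = activation at 10 µM reaching about 35% in either raw or pattern-adjusted values, limit read from the data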
aDG conf: alpha-DG glycosylation enhancers, retest, confirmation, single concentration, Pro5-aDG cells; activation, % at 10 µM (by protocol); 600 tested, 17% active; shares compounds with aDG glyco up; AID 651671, 2012; IIH6 AlphaLISA; scaled to LARGE-overexpressing B10 cells as 100%;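 active = activation of at least 7% in one or more replicates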;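 also: cells exposed to compound for two days before detection; 0% = DMSO-treated Pro5 cells and 100% = DMSO-treated B10-LARGE cells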
An asterisk follows results filed as active.

Screening C/C=C/c1ccc(OCCCNC2CCCC2)c(OC)c1 returned HSF-1 act 1, aDG glyco up 9.6*, DYRK1A inh -1, HSF1 inhib -1, GC-A act -2, GC-B act -4 and aDG conf 12*.
Cc1ccc(C)c(N2CCN(C(=O)Nc3ccc4c(c3)N(C)C(=O)CS4)CC2)c1 was read as HSF-1 act 16, aDG glyco up 6.7*, DYRK1A inh 3, HSF1 inhib 15, GC-A act 1, GC-B act -1 and aDG conf 0.
CC(OC(=O)c1ccc(Cl)nc1)C(=O)NCc1ccc2c(c1)OCO2 (stereo unspecified) was read as HSF-1 act 5, aDG glyco up 7.2*, DYRK1A inh 3, HSF1 inhib 3, GC-A act -3, GC-B act 2 and aDG conf -1.
O=C(c1ccc([N+](=O)[O-])o1)N1CCN(c2nc3ccc(F)cc3s2)CC1 was read as HSF-1 act 13, aDG glyco up 5.1*, DYRK1A inh -1, HSF1 inhib 15, GC-A act -5, GC-B act -3 and aDG conf 1.
Screening Cc1ccc2[nH]c(=O)c(-c3nc4ccccn4c3NCc3ccco3)cc2c1 returned HSF-1 act 38, aDG glyco up 0, DYRK1A inh 6, HSF1 inhib 11, GC-A act -1 and GC-B act -2.
`COc1ccc(CC(=O)N/N=C/c2cccnc2)cc1OC` gave HSF-1 act -2, aDG glyco up 6.5*, DYRK1A inh 2, HSF1 inhib -4, GC-A act -3, GC-B act 1 and aDG conf -1.
Cc1c(OC(C)C(=O)NCCN2CCOCC2)ccc2c(-c3ccccc3)cc(=O)oc12 (stereo unspecified) was read as HSF-1 act 6, aDG glyco up 0, DYRK1A inh -2, HSF1 inhib -2, GC-A act 0 and GC-B act -5.
For CN(C)CCCNC(=O)C[C@H]1C[C@H](C(=O)N2CCOCC2)[C@@]2(C)c3[nH]c4ccc(Cl)cc4c3CCN2C1=O the results were aDG glyco up 5.2*, GC-A act 1, GC-B act 3 and aDG conf -1.
Screening O=C1C2C3CCC(C3)C2C(=O)N1c1ccc(OS(=O)(=O)c2ccccc2)cc1 (stereo unspecified) returned HSF-1 act -4, aDG glyco up 2.8*, DYRK1A inh 4, HSF1 inhib 9, GC-A act 2, GC-B act 3 and aDG conf -1.
`COCCN(C(=S)Nc1c(C)cc(C)cc1C)C(C)c1cccnc1` (stereo unspecified) gave HSF-1 act -1, aDG glyco up 0, DYRK1A inh -9, HSF1 inhib -8, GC-A act 4 and GC-B act -1.
`COC(=O)c1cn(NC(=O)CC2CCCCC2)c(=O)c2ccccc12` gave HSF-1 act 6, aDG glyco up 0, DYRK1A inh -8, HSF1 inhib -2, GC-A act 3 and GC-B act -2.
Screening NC(=NC(=O)c1ccc(OC(F)(F)F)cc1)c1ccc(C(F)(F)F)cn1 returned HSF-1 act -3, aDG glyco up 3.8*, DYRK1A inh -1, HSF1 inhib -5, GC-A act 0, GC-B act 2 and aDG conf 0.
COCCN1CCC(CNCc2cn[nH]c2-c2ccc(C)c(C)c2)C1 (stereo unspecified) was read as HSF-1 act 4, aDG glyco up 0, DYRK1A inh -2, HSF1 inhib -3, GC-A act -7 and GC-B act -2.
Screening CCOC(=O)C1CCCN(C(=O)Cn2nc(C)c3c(C)n(-c4ccccc4)nc3c2=O)C1 (stereo unspecified) returned HSF-1 act -14, aDG glyco up 9.8*, DYRK1A inh 0, HSF1 inhib 3, GC-A act 2, GC-B act -5 and aDG conf 1.
`O=C(NCc1ccccc1)C(=O)Nc1cccc(C(=O)O)c1` gave HSF-1 act -46, aDG glyco up 0, DYRK1A inh 0, HSF1 inhib -43, GC-A act 2 and GC-B act 3.
CCOC(=O)N/N=C\c1ccc([N+](=O)[O-])s1 was read as HSF-1 act 8, aDG glyco up 6.5*, DYRK1A inh 1, HSF1 inhib 9, GC-A act -1, GC-B act -1 and aDG conf 4.7*.
CCc1nnc(NC(=O)C(=O)NCCOC(=O)c2ccccc2Cl)s1 was read as aDG glyco up 0, DYRK1A inh 1, GC-A act 0 and GC-B act 0.
Screening Cc1cc(-c2nn(-c3ccccc3)cc2/C=C2\SC(N)=NC2=O)ccc1OC(C)C returned HSF-1 act -14, aDG glyco up 6.0*, DYRK1A inh 1, HSF1 inhib -14, GC-A act 3, GC-B act 1 and aDG conf -1.
`COc1cc(CN2CCCC(CO)(Cc3ccccc3)C2)ccc1O` (stereo unspecified) gave HSF-1 act -19, aDG glyco up 0, DYRK1A inh 3, HSF1 inhib 6, GC-A act 1 and GC-B act 1.
`CC(C)N(C)Cc1nnnn1CC(=O)NCc1cc(F)cc(C(F)(F)F)c1` gave HSF-1 act -4, aDG glyco up 0, DYRK1A inh -7, HSF1 inhib 1, GC-A act 0 and GC-B act 0.
For Cc1c(Cl)ccc2c(C(N)=O)cc(-c3ccccn3)nc12 the results were HSF-1 act -1, aDG glyco up 4.1*, HSF1 inhib -4, GC-A act -9, GC-B act -3 and aDG conf 1.
Screening CC(C)N1CCN(c2ccc(OCC3COC(Cn4cncn4)(c4ccc(Cl)cc4Cl)O3)cc2)CC1 (stereo unspecified) returned aDG glyco up 21*, DYRK1A inh 6, GC-A act 0, GC-B act 1 and aDG conf 9.9*.
`C/C(=N\Nc1cccc2cccnc12)c1ccc(C)cc1` gave HSF-1 act 28, aDG glyco up -1, DYRK1A inh 5, HSF1 inhib 7, GC-A act -13 and GC-B act -2.

From PubChem
